# From PMC5540273 (PLoS ONE, 2017)
# Assays:
# Settings in all cases: concentration: 1 μM, replicates: in singlicate; n = 1
# [1] = test system: PRKCD
# [2] = test system: PRKCE
# [3] = test system: PRKCH
# [4] = test system: PRKCI
# [5] = test system: PRKCQ
# [6] = test system: PRKD1
# [7] = test system: PRKD2
# [8] = test system: PRKD3
# [9] = test system: PRKG1
# [10] = test system: PRKG2
# 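Also: KINOMEscan kinase panel screen.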
Compound,%Inh [1],%Inh [2],%Inh [3],%Inh [4],%Inh [5],%Inh [6],%Inh [7],%Inh [8],%Inh [9],%Inh [10]
CN1CCC(n2cnc(-c3ccc(F)cc3)c2-c2ccnc(NC3CCNCC3)n2)CC1 [SB-229482],1%,27%,0%,0%,13%,0%,0%,0%,0%,17%
Cl.Fc1ccccc1COc1ccc(Nc2ncnc3ccc(-c4nnc(C(F)(F)F)o4)cc23)cc1Cl [GW424170],0%,0%,2%,15%,0%,0%,0%,0%,0%,4%
C[C@@H]1CCN(C(=O)CO)C[C@@H]1N(C)c1ncnc2[nH]ccc12,22%,54%,0%,0%,0%,17%,6%,7%,95.3%,0%
COc1cc2ncnc(Nc3ccc(OCc4ccccc4Br)c(Cl)c3)c2cc1OC.Cl [GI261590],0%,8%,0%,33%,100%,4%,0%,0%,0%,0%
Cc1ccc(O)cc1Nc1cc(C(F)(F)F)nc2ccc(-c3ccncc3)cc12 [GW630823],0%,0%,0%,0%,0%,3%,0%,29%,7%,0%
Cn1ccc2ncnc(Nc3ccc(Oc4cccc(Cl)c4)c(Cl)c3)c21,30%,13%,3%,0%,60%,0%,30%,0%,0%,0%
FC(F)(F)c1cc(Nc2nccc(-c3c(-c4ccc(Cl)cc4)nn4ncccc34)n2)ccc1Cl [GW829351],0%,17%,0%,0%,3%,0%,0%,0%,23%,0%
Nc1nc(-c2cccnc2)c(-c2ccnc3ccccc23)s1 [GW684083],0%,0%,31%,21%,4%,24%,34%,0%,0%,0%
CNc1nccc(-c2c(-c3ccc(F)cc3)ncn2C2CCN(C)CC2)n1 [SB-222903],10%,2%,0%,0%,0%,0%,19%,0%,14%,0%
FC(F)(F)c1ccc(-c2cc(-c3c[nH]nc3-c3ccccn3)ccn2)cc1 [GW599550],0%,6%,21%,23%,16%,23%,16%,17%,4%,2%
CCc1nc(-c2cccc(C)c2)c(-c2ccnc(NC(=O)c3ccccc3)c2)s1,20%,2%,4%,2%,0%,0%,0%,0%,0%,0%
Oc1ccc2ncnc(Nc3ccc(OCc4ccccc4)cc3)c2c1 [GI262866],0%,0%,6%,27%,15%,0%,0%,30%,0%,0%
CC(=O)Nc1n[nH]c2ncc(-c3ccccc3)cc12 [SB-548492],7%,17%,10%,0%,0%,0%,0%,0%,30%,20%
Cl.c1ccc(Cn2ncc3cc(Nc4ncnc5ccccc45)ccc32)cc1 [GW273749],0%,0%,0%,0%,0%,0%,2%,22%,5%,0%
Fc1ccc(-c2ncn(CCCNCc3ccccc3)c2-c2ccncc2)cc1,0%,26%,0%,0%,30%,20%,0%,27%,7%,0%
O=C(CCO)NCCn1ccc2ncnc(Nc3ccc(Oc4cccc(C(F)(F)F)c4)c(Cl)c3)c21,0%,6%,0%,0%,0%,0%,5%,0%,13%,0%
Cl.Cn1ccc(-c2cccc(Nc3ccnc4cc(-c5nccs5)ccc34)c2)n1 [GW525701],0%,10%,14%,0%,0%,0%,0%,14%,22%,0%
Nc1nc(-c2ccccn2)c(-c2ccnc3ccccc23)s1 [GW548057],0%,26%,9%,26%,3%,36%,25%,15%,17%,9%
OCCOCCn1ccc2ncnc(Nc3ccc(Oc4cccc(Cl)c4)c(Cl)c3)c21,28%,2%,0%,0%,0%,0%,0%,0%,4%,0%
Cn1cc(-c2ccc3c(c2)CCN3C(=O)Cc2cccc(C(F)(F)F)c2)c2c(N)ncnc21 [GSK2606414],1%,0%,23%,15%,0%,0%,0%,42%,19%,0%
COc1ccc(-c2oc3ncnc(N)c3c2-c2ccc(OC)cc2)cc1 [SB-589132],0%,28%,4%,35%,0%,30%,0%,0%,0%,0%
